From PubChem BioAssay (NCATS) come the findings set out here.

For assay [1], the target named is Cytochrome P450 2C9 (Homo sapiens) (UniProt P11712). Nature of the assay: qHTS Assay for Inhibitors and Substrates of Cytochrome P450 2C9 (AID 883). For activity change, negative = inhibition: % is set by controls: 0 for no effect and ±100 for the full control effect. Note: nearly all actives have a fitted effect of over 60% in size. Note: potency is the fitted concentration of half-maximal effect. The essentials:
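Inhibition of CYP2C9 is scored as loss of luminescence, with 57uM sulphaphenazole defining 100% inhibition. Substrate Luciferin-H is used at 100uM, equal to its KM; enzyme at 10nM in 25mM KPO4, 60 min at 37C with NADPH regeneration.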

The nature of assay [2]: qHTS Assay for Identification of Small Molecule Antagonists for NFkB Signaling Pathway (AID 895; active = well fitted inhibition curve with a large enough effect in the signal ratio, with a control signal flat, not every such curve was filed as active; the % refers to the signal ratio; note: % is set by controls: 0 for no effect and ±100 for the full control effect). Summed up: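 Beta-lactamase reporter read-out (460 and 530 nm emission ratio, 405 nm excitation, 2 hrs substrate loading RT) after 5 hr stimulation with 10 pM TNF alpha in compound-treated NFkB-bla ME-180 cells in low-serum medium.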
(Quantitative high-throughput screening tests each substance at several concentrations.)

A short description of assay [3]: qHTS Assay for Identification of Small Molecule Agonists for Thrombopoietin (TPO) Signaling Pathway (AID 917). Note: % is set by controls: 0 for no effect and ±100 for the full control effect. The essentials:
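Stimulation at the TPO EC50 (26 pM final) was used to detect activators. Ba/F3 mouse cells bearing human TPO receptor and a luciferase reporter under the Glycoprotein IIb promoter were exposed to compounds for 24 hrs at 37 C.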

For assay [4], the target named is Muscarinic acetylcholine receptor M1 (Rattus norvegicus) (UniProt P08482). As to the kind of experiment: qHTS Assay for Antagonists of Acetylcholine Muscarinic M1 Receptor: Kinetic Measurement of Intracellular Calcium Response (AID 943). For activity change, negative = inhibition: series mostly up to about 35 µM. Note: nearly all actives have a fitted effect of over 75% in size. Note: potency is the fitted concentration of half-maximal effect. The essentials: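 Read-out: peak over basal Fluo-4 fluorescence, kinetic at 1 Hz for 4 min after EC80 carbachol (100 nM final). Rat M1-CHO cells, dye loaded 1 h at 37C, compound added 10 min before agonist.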

Assay [5] shares this target. Nature of the assay: qHTS Assay for Antagonists of Acetylcholine Muscarinic M1 Receptor: Measurement of IP-One Response (AID 944). Note: nearly all actives have a fitted effect of over 75% in size. The essentials: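 Read-out: HTRF competition between d2-IP1 and Eu-cryptate anti-IP1 antibody, emission 620 and 665 nm. Stimulus was carbachol, EC80 (200 nM), for 30 min in M1-CHO cells (rat receptor), after 10 min compound pre-treatment.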

The target of assay [6] is Pyruvate kinase (Leishmania mexicana) (UniProt Q27686). Nature of the assay: qHTS Validation Assay for Inhibitors of Leishmania Mexicana Pyruvate Kinase (AID 945).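 Note: 0% = DMSO only neutral control wells.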 Summed up: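 Purified LmPYK (E451W mutant, 0.2 nM) was incubated 1 h at room temperature with 0.5 mM PEP and 0.1 mM ADP in 50 mM imidazole pH 7.2, 50 mM KCl, 7 mM MgCl2; ATP formed was read by PKLight luminescence, normalized to DMSO wells.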

Assay [7] addresses Pyruvate kinase PKM (Homo sapiens) (UniProt P14618). As to the kind of experiment: qHTS Assay for Activators of Human Muscle Pyruvate Kinase (AID 954; active = well fitted curve in the direction sought with a large enough effect, not every such curve was filed as active;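 note: 0% = uninhibited enzyme and -100% = no enzyme or full thiadiazolimine inhibition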). The essentials:
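ATP production by PKM2 detected via luciferase luminescence after 1 h room-temperature reaction (0.1 nM enzyme, PEP at Km 0.5 mM, ADP 0.1 mM, pH 7.2 imidazole buffer). Inhibition scaled to no-enzyme control; activation referenced to 0.3 nM enzyme wells.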

The target of assay [8] is Alpha-galactosidase A (Homo sapiens) (UniProt P06280). As to the kind of experiment: Counterscreen for Glucocerebrosidase Inhibitors: qHTS Assay for Human alpha-Galactosidase at pH 4.5 (AID 992). Note: 0% is about no effect. The essentials: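 Fluorogenic 1536-well qHTS at pH 4.5 (citrate, Tween-20): 2 nM enzyme, 80 uM 4-MU-alpha-galactoside, 20 min room temperature, NaOH/glycine stop. Titration 0.7 nM to 77 uM, data normalized to no-enzyme and full-activity controls, Hill-fitted AC50.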
(Counterscreens check selectivity or assay interference.)

Assay [9] concerns the target alpha-glucosidase (Oryza sativa, rice) (UniProt Q653V4). As to the kind of experiment: Counterscreen for Glucocerebrosidase Inhibitors: qHTS Assay for Rice alpha-Glucosidase at pH 5.0 (AID 997).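 Note: 0% = full activity with enzyme and -100% = basal without enzyme.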 Summed up:
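Endpoint fluorogenic assay at pH 5.0: compounds (0.7 nM to 77 uM) titrated against 4 nM rice enzyme and 400 uM 4-MU-alpha-glucoside for 20 min at room temperature; NaOH/glycine stop, read ex 365/em 440 nm, Hill-fitted AC50.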

In assay [10] the target is Cytochrome P450 3A4 (Homo sapiens) (UniProt P08684). Nature of the assay: qHTS Assay for Activators of Cytochrome P450 3A4 (AID 885). Note: nearly all actives have a fitted effect of over 65% in size. The essentials: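 Luminescent readout of luciferin formed from 25 uM Luciferin-PPXE (KM level) by 20 nM CYP3A4 in 200 mM KPO4, with 60 min NADPH-driven reaction at room temperature after 10 min compound exposure. Ketoconazole (57 uM) defined 100% inhibition.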

Assay [11] addresses Cytochrome P450 2C19 (Homo sapiens) (UniProt P33261). Nature of the assay: qHTS Assay for Inhibitors and Substrates of Cytochrome P450 2C19 (AID 899). Note: nearly all actives have a fitted effect of over 60% in size. Note: potency is the fitted concentration of half-maximal effect. Summed up:
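5nM enzyme + 10uM Luciferin-H EGE (=KM), 50mM KPO4; cpd pin-transferred, 10 min 37C; NADPH regen, 60 min 37C; stopped w/ luciferin detection reagent, 20 min; luminescence. Normalized to 57uM ketoconazole (AC100).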

Structures are written as SMILES. A number with no mark means an inactive call. Inconclusive results are not listed. Active and inactive are the calls of the source. Unless noted, calls come from the whole dose curve; as a rule, active = well fitted curve in the direction sought with a large enough effect; inconclusive = small, poorly fitted or top-dose-only effect, or another doubt; inactive = no such curve, though single readings can be large; an effect the other way counts as inactive or inconclusive.

Sequence of Alpha-galactosidase A (Homo sapiens) (P06280 whole entry, looked up): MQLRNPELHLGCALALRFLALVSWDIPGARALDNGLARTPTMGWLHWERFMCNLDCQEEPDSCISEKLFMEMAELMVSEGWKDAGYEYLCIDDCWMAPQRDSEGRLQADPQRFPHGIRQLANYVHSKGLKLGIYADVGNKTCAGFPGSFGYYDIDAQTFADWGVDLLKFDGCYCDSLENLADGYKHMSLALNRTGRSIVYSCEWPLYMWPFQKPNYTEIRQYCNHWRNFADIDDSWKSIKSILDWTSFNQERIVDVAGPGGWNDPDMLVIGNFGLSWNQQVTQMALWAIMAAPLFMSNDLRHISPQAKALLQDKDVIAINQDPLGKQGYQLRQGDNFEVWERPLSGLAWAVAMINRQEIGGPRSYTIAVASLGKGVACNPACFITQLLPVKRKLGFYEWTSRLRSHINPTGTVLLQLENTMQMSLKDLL
Sequence of Cytochrome P450 2C9 (Homo sapiens) (P11712 whole entry, looked up): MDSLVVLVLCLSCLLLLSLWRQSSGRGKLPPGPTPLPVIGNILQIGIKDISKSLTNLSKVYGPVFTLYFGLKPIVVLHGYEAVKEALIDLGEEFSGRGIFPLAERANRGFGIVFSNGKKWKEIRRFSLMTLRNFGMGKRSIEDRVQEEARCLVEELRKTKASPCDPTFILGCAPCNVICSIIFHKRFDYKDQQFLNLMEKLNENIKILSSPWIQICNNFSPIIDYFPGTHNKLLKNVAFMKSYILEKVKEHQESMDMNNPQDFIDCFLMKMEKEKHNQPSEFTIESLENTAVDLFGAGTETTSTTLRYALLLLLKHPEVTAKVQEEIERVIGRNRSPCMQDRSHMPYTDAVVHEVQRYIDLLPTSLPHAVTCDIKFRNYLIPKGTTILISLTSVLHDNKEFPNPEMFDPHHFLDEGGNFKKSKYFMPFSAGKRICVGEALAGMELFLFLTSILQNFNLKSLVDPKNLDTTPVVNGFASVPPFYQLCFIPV
Sequence of Muscarinic acetylcholine receptor M1 (Rattus norvegicus) (P08482 whole entry, looked up): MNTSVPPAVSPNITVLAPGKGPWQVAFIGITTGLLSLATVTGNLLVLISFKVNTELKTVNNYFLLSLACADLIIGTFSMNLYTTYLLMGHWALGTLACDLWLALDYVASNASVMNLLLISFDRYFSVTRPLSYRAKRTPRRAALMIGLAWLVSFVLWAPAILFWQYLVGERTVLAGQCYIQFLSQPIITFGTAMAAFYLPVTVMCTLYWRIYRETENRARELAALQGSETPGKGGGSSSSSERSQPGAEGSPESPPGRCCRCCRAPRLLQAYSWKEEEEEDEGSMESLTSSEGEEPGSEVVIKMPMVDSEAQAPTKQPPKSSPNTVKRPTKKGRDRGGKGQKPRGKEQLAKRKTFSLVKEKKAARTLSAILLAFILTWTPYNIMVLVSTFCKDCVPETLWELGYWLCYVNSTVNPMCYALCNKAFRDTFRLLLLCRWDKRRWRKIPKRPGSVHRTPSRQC
Sequence of Cytochrome P450 2C19 (Homo sapiens) (P33261 whole entry, looked up): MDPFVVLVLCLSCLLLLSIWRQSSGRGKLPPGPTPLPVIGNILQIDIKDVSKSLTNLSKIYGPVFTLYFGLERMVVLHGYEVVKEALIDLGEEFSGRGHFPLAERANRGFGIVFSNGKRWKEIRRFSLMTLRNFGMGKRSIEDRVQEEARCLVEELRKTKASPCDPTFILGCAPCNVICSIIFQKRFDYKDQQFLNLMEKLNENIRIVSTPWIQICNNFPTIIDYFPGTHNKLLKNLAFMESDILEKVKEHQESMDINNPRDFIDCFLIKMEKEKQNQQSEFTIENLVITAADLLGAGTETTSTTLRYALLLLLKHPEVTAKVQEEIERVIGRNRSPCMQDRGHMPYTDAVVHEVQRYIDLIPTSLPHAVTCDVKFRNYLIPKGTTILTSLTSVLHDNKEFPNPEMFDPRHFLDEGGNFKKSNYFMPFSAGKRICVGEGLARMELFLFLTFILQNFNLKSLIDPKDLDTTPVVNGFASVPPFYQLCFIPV
Sequence of Pyruvate kinase PKM (Homo sapiens) (P14618 whole entry, looked up): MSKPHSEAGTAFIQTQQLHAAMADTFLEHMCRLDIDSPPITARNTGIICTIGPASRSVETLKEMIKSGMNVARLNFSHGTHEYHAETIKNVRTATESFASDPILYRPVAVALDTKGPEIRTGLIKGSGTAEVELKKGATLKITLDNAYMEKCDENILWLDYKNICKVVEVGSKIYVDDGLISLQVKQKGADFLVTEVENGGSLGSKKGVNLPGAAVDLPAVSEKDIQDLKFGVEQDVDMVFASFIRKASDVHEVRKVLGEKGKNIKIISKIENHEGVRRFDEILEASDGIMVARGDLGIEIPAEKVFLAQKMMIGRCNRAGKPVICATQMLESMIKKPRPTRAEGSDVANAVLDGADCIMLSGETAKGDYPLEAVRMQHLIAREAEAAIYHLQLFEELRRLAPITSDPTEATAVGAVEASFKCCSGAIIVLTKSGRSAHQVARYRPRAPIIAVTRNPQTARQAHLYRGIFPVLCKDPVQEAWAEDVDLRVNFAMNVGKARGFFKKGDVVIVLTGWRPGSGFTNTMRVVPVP
Sequence of Pyruvate kinase (Leishmania mexicana) (Q27686 2-499 E452W): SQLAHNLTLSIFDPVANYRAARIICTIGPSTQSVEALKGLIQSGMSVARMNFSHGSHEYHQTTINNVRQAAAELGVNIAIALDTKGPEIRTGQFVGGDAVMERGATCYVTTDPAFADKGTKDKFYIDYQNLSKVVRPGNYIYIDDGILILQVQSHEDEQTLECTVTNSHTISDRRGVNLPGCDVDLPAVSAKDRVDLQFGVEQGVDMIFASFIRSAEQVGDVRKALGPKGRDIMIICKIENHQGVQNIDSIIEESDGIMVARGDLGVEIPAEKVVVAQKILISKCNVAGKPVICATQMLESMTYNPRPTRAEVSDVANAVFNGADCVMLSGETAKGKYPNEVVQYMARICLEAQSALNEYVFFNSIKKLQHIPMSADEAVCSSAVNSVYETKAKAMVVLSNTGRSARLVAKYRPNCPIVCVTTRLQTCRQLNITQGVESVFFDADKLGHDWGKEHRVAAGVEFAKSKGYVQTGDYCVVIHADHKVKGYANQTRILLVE
Sequence of Cytochrome P450 3A4 (Homo sapiens) (P08684 whole entry, looked up): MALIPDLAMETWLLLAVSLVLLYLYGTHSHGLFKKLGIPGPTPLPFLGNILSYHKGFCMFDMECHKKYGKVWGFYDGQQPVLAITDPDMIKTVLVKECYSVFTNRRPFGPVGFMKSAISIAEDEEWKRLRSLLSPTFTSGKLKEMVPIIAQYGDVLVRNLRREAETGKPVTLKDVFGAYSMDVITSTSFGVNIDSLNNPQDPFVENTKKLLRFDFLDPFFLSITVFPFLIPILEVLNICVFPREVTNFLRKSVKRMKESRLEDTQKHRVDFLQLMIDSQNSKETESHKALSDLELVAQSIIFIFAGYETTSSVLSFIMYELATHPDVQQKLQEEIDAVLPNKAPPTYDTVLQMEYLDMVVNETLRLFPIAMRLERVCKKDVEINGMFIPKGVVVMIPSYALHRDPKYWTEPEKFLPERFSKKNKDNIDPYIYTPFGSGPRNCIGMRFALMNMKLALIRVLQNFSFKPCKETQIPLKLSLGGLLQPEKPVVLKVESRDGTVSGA

With `O=C(O)[C@H]1CCN1`, the Potency result in [1], in assay [2], in [4] and in [5] was “inactive” each time. Also, the outcome in assay [3], in assay [6], in assay [7], in [8] and in [9] was inactive.

`COc1ccc2c3c1O[C@@H]1C(=O)CC[C@@]4(O)[C@@H](C2)N(CC2CC2)CC[C@]314`: the Potency result in assay [10], in assay [2] and in assay [5] was “inactive” throughout. For the same compound, the result in [3], in assay [6], in [7], in assay [8] and in assay [9] was inactive.

Consider `C[C@]12CC[C@H](O)CC1=CC[C@@H]1[C@H]2CC[C@]2(C)C(=O)CC[C@H]12`, for which the Potency entry in assay [2] and in [5] was “inactive” in each case. Also, the compound was classed as inactive in assay [3], in assay [6], in assay [7], in [8] and in assay [9].

Turning to `C[N+]1(C)C2CC(OC(=O)C(CO)c3ccccc3)CC1[C@@H]1O[C@H]21` (stereo not given in full), the Potency entry in [10] and in assay [2] was “inactive” in each case. Moreover, the outcome in [3], in assay [6], in [7], in assay [8] and in assay [9] was inactive.

As for `N[C@H](Cc1ccc(N(CCCl)CCCl)cc1)C(=O)O`, in [5], the Potency entry was “inactive”. Also, the call in assay [6], in assay [7], in assay [8] and in assay [9] was inactive.

With `NC[C@H](O)c1cc(O)c(O)cc1F`, the Potency entry in assay [10], in assay [2] and in assay [5] was “inactive” in each case. Besides, the compound was classed as inactive in assay [3], in [6], in [7], in assay [8] and in [9].

As for `COc1cc(C[C@H](C)N)c(OC)cc1I`, the Potency result in [10] was “inactive”. Also, the compound was classed as inactive in assay [3], in assay [6], in assay [7], in assay [8] and in assay [9]. The Potency in assay [4] is 891 nM (active).

In the case of `C[C@@]12CC[C@H]3[C@@H](CC[C@@H]4C[C@H](O)CC[C@]43C)[C@H]1CC[C@H]2O`, the Potency result in assay [10] and in assay [5] was “inactive” each time. Besides, the call in assay [3], in assay [6], in assay [7], in assay [8] and in assay [9] was inactive.

As to `CC(C)[C@@]1(NC(=O)[C@@H]2C=C3c4cccc5[nH]cc(c45)C[C@@H]3N(C)C2)O[C@]2(O)[C@H]3CCCN3C(=O)[C@H](Cc3ccccc3)N2C1=O`, the Potency result in assay [11] was “inactive”.

Turning to `O=C(Nc1cc[c]([Sb](=[O])([OH])[OH])cc1)c1ccccc1`, the activity change, negative = inhibition in [1] is 2.5% [at 11.4 µM]. Besides, the Potency entry in assay [11] was “inactive”.

Take `O=[As](O)(O)c1ccc2nc3cc([As](=O)(O)O)ccc3nc2c1`: in assay [11], the Potency result is “inactive”.

For `CC(=O)[C@@H]1CC[C@H]2[C@H]3CC[C@H]4C[C@@H](O)CC[C@]4(C)[C@@H]3CC[C@]12C`, the Potency in [1] is 2000 nM (active). For the same compound, the Potency result in assay [10] and in assay [5] was “inactive” each time. Further, the result in [6], in assay [7], in assay [8] and in assay [9] was inactive.

With `CC(C)[C@@]1(NC(=O)[C@H]2C[C@H]3c4cccc5[nH]cc(c45)C[C@@H]3N(C)C2)O[C@]2(O)[C@H]3CCCN3C(=O)[C@H](Cc3ccccc3)N2C1=O`, the Potency in assay [1] was 2510 nM (active); in [11], 6310 nM (active).

In the case of `CCN(CC)c1ncnc2c1ncn2[C@@H]1O[C@@H](COP(=O)(O)OP(=O)(O)C(Br)(Br)P(=O)(O)O)[C@H](O)[C@@H]1O`, the result in assay [3], in [6], in [7], in assay [8] and in assay [9] was inactive. Besides, the Potency entry in [4] and in [5] was “inactive” throughout.

Consider `C[N+]1(C)CCc2cc3c(cc2[C@@H]1[C@@H]1OC(=O)c2c1ccc1c2OCO1)OCO3`, for which the Potency entry in [10] and in assay [2] was “inactive” in each case. Also, the call in [3], in assay [6], in assay [7], in assay [8] and in assay [9] was inactive.
